# Source: PubChem
# Only some compounds are listed: those with a hit (about 6.9% of all), similar ones and a draw of the others.
# Vif-A3F inh: qHTS for Inhibitors of Vif-A3F Interactions: qHTS. HeLa A3F-eYFP + Vif (tagged APOBEC3F with the HIV-1 protein that degrades it), YFP fluorescence increase. Potency, µM (doses to about 46.1 µM), for the others: top-dose activity, negative = active. 390,000 compounds, 0.2% hits; also: potency is read from the fitted curve at half-maximal effect; % of control where 0% means no effect; nearly all actives have a fitted effect of over 65% in size
#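 Fluorescence increase (Ex 488/Em 500-530) after overnight compound treatment at 37 deg C flags inhibition of Vif-driven A3F-eYFP loss in stable HeLa A3F-eYFP/Vif cells seeded overnight beforehand.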
# Giardia kill: Small Molecules that selectively kill Giardia lamblia: qHTS; Giardia lamblia trophozoite viability; 340,000 compounds, 0.15% hits; activity change, % at 7.66 µM, hits read low; in the data active = activity change below about -80%; inconclusive = between about -30% and that limit;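 also: parasites exposed to compound for two days anaerobically before the ATP read; % is scaled to controls: 0 for no effect and ±100 for the full control effect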
#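 Anaerobic 48 hrs incubation at 37 deg C of 100 trophozoites/well with test compounds; ATPLite 1-Step luminescence, 15-30 min RT, reports cellular ATP as viability.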
# SW480 rerep: A quantitative high throughput screen for small molecules that induce DNA re-replication in SW480 colon adenocarcinoma cells | SW480 DNA re-replication, Hoechst DNA content imaging, 48 h | Potency, µM (highest dose often 46.1 µM), inactives show at the highest dose re-replication activation, usual class: activators | 340,000 compounds, 1.8% hits; also: potency is read from the fitted curve at half-maximal effect; % of control where 0% means no effect; nearly all actives have a fitted effect of over 55% in size
#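 Per well, 250 cells were exposed to pinned compound for 48 hr. Nuclear DNA was visualised with Hoechst (40 min, 37 C) and total object intensity recorded by fluorescence scanning.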
# MCF10A rereplic: A quantitative high throughput screen for small molecules that induce DNA re-replication in MCF 10a normal breast cells; MCF 10A DNA re-replication, Hoechst nuclear intensity, 48 h; Potency, µM (series often up to 46.1 µM), inactives show at the top dose activity, positive = re-replication, actives largely listed as activators; 350,000 compounds, 2.9% hits; AID 624296, 2012; also: potency is read from the fitted curve at half-maximal effect; % of control where 0% means no effect; nearly all actives have a fitted effect of over 50% in size
# Vif-A3G inh: qHTS for Inhibitors of Vif-A3G Interactions: qHTS; DNA dC->dU-editing enzyme APOBEC-3G (Homo sapiens), Q9HC16; HeLa A3G-eYFP + Vif (tagged APOBEC3G with the HIV-1 protein that degrades it), YFP fluorescence, overnight; 410,000 compounds, 0.076% hits; Potency, µM (highest dose often 46.1 µM), inactives show at the highest dose activity, negative = active, actives largely listed as inhibitors; also: potency is read from the fitted curve at half-maximal effect; % is scaled to controls: 0 for no effect and ±100 for the full control effect; nearly all actives have a fitted effect of over 60% in size
# Target sequence (Q9HC16 whole entry, looked up): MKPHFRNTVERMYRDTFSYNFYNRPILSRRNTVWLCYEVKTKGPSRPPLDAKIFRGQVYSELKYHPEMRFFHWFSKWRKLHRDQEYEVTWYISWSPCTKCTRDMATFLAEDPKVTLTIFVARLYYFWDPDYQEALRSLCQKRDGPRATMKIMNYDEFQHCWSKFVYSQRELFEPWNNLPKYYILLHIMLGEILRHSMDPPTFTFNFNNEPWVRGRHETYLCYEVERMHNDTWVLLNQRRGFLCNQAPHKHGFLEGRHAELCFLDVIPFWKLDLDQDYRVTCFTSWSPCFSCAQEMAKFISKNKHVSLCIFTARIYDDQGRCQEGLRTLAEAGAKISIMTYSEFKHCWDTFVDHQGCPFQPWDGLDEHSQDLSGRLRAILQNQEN
#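 Read-out is eYFP fluorescence (Ex 488/Em 500-530) from Vif-expressing HeLa A3G-eYFP cells; more signal means A3G escaped Vif-mediated degradation. Cells plated overnight, compound pinned in, incubated overnight at 37 deg C.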
# IL-1B inflam inh: qHTS for Inhibitors of Inflammasome Signaling: IL-1-beta AlphaLISA Primary Screen | THP-1 LPS/ATP IL-1B secretion, AlphaLISA, 16 h; hits give low values | activity change, % at 57.5 µM | 360,000 compounds, 4.7% hits; in the data active = activity change below about -50%; inconclusive = mostly about -30% to -49%; also: % is scaled to controls: 0 for no effect and ±100 for the full control effect
#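 Secreted IL-1B measured by AlphaLISA bead assay after 16 h compound exposure of THP-1 cells; compounds (final up to 57.5 uM) added 1 h before LPS (250 ng/mL) and ATP (1.25 mM) stimulation; lower signal means less secretion.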
# * hit, by the source's call; ? = inconclusive; nt = no result given. Unless noted, calls follow the shape of the dose curve; as a rule, active = well fitted curve in the direction sought with a large enough effect; inconclusive = small, poorly fitted or top-dose-only effect, or another doubt; inactive = no such curve, though single readings can be large; an effect the other way counts as inactive or inconclusive.
SMILES,Vif-A3F inh,Giardia kill,SW480 rerep,MCF10A rereplic,Vif-A3G inh,IL-1B inflam inh
O=C(NCCc1ccccc1Cl)c1ccc2c(=O)n(-c3ccccc3)c(=O)[nH]c2c1,-6.3%,nt,nt,nt,0.6%,nt
CCCCc1c(-c2ccccc2F)ncn1CCc1ccccc1OC,nt,nt,nt,nt,nt,-59.0*
Oc1ccc(/C=C/c2ccnc3ccccc23)cc1,5.7%,12.2,18.5%,20.6µM*,-8.6%,-61.9*
CCOc1ccc2[nH]c3c(NCCCOC)ncnc3c2c1,3.7%,28.3,-19.5%,7.8%,-11.5%,-54.0*
Cc1ccc2c(=O)cc(C(=O)NC3CCS(=O)(=O)C3)oc2c1 (centres undefined),0.0%,27.2,-8.4%,-2.2%,3.0%,-3.3
COc1cccc(NC(=O)CN(C)C(=O)c2cccnc2Nc2cccc(C(F)(F)F)c2)c1,1.7%,1.5,?,20.6µM*,-2.5%,-78.2*
CN(CC(=O)Nc1ccccc1Br)C(=O)c1ccccc1OCc1ccc(Cl)cc1,1.9%,3.5,6.5%,19.9%,1.1%,-58.6*
CC(C)S(=O)(=O)C1=NSC2=NC(=O)/C(=C\c3ccc(-c4ccccc4)o3)C(=N)N21,-7.9%,-13.3,?,16.4µM*,-1.9%,38.0
Oc1c(CN2CCOCC2)cc(COCc2ccccc2)c2cccnc12,?,-27.9,3.66µM*,?,-9.7%,18.8
O=C(/C=C/c1ccco1)NC(=S)Nc1nc(-c2ccc(Cl)cc2)cs1,-1.1%,-18.8,-1.8%,20.6µM*,?,-8.3
C#CC[N+](C)(C)CC#Cc1ccc(Cl)cc1,-23.8%,?,12.9%,?,-0.8%,-66.8*
COc1ccc(N2CC(NC(=O)c3ccc(OC(C)C)cc3)CC2=O)cc1 (centres undefined),5.3%,nt,nt,nt,8.4%,nt
CCN(CC)CCSc1nc(O)c(-c2ccccc2)c(=O)n1-c1ccccc1,0.8%,-6.8,-1.9%,2.0%,0.4%,-3.6
Cc1c(C(=O)NCCc2ccccc2)cccc1-n1cnc2cccnc21,-4.2%,nt,nt,nt,2.4%,nt
CCCC/C=C/[C@H](c1ccccc1)[C@H](CO)Cc1ccc([N+](=O)[O-])cc1,nt,-8.8,nt,nt,-9.1%,nt
O=C(NCc1cccc(Cl)c1)c1cccn1-c1nnc(N2CCCC2)s1,-1.7%,nt,nt,nt,3.5%,nt
C[n+]1cn(/N=C/c2ccccc2)c2ccccc21,-24.5%,38.0,1.9%,7.7%,-0.6%,0.0
CCCS(=O)(=O)c1c(S(=O)(=O)CCC)c2ccc(C(C)=O)cn2c1C(=O)OC,5.2%,-12.5,0.0%,?,-6.1%,-135.6*
Cc1cccc(N2CCN(C(=O)c3cnn(-c4ccccc4Cl)c3C3CCN(C(=O)OC(C)(C)C)CC3)CC2C)c1 (centres undefined),-5.0%,nt,nt,nt,4.3%,nt
Cc1ccc(-c2cc(C(=O)N3CCN(c4ncccn4)CC3)c3ccccc3n2)cc1,-2.1%,-20.3,7.1%,?,-5.0%,-17.1
Cc1cccc(C(=O)Nc2ccc(N3CCC(CCN4CCOCC4)CC3)c(C(=O)O)c2)c1,3.5%,nt,nt,nt,-3.8%,nt
CC(C)CC1C(=O)N(Cc2cn(Cc3ccco3)nn2)CCS(=O)(=O)N1Cc1ccc(-c2ccc(Cl)cc2)cc1 (centres undefined),-2.2%,nt,nt,nt,-20.0%,-52.6*
CCOCCn1ccc2c(OCC(=O)Nc3cccc(F)c3)cccc2c1=O,-3.1%,nt,nt,nt,-0.5%,nt
Cc1onc(-c2ccccc2)c1C(=O)Nc1nncs1,-10.7%,-0.4,-2.2%,-5.3%,2.0%,-1.0
COC(=O)c1ccc(CNCC(O)COc2ccc(-c3ccccc3)cc2)cc1 (centres undefined),-7.9%,-14.9,?,?,-0.2%,14.2
SMILES,Vif-A3F inh,Giardia kill,SW480 rerep,MCF10A rereplic,Vif-A3G inh,IL-1B inflam inh
O=C(N/N=C/C=C/c1ccccc1)c1ccccn1,9.0%,23.6,-2.6%,0.6%,-3.7%,-28.1
Nc1ccccc1SC(CC(=O)c1ccccc1)c1ccccc1 (centres undefined),?,nt,nt,nt,-5.7%,-11.8
COc1ccc(OC)c(NC(=O)CSc2c3c(nc4ccccc24)CCCC3)c1,0.9%,nt,nt,nt,-27.3%,nt
CCOc1ccc(C=Nc2ccc(/C=C/c3ccnc4ccccc34)cc2)cc1OCC,nt,nt,nt,nt,-1.6%,nt
Cc1nn(Cc2ccc(F)cc2)c(Cl)c1/C=N/NC(=O)c1ccccc1,-1.2%,5.9,0.1%,?,-5.7%,22.8
CCCCOc1ccc(C(O)C(CN2CCCCC2)c2ccccc2)cc1 (centres undefined),-1.2%,22.0,?,?,4.2%,?
CN1C(=O)/C(=C\c2cc(N=Nc3ccccc3)ccc2O)SC1=S,2.3%,-7.2,-0.6%,2.91µM*,0.5%,-4.4
Cc1c(C(=O)Nc2cccc(C(F)(F)F)c2)sc2nc3n(c(=O)c12)CCCC3,-1.4%,nt,nt,nt,0.9%,nt
O=[N+]([O-])c1ccc(N2CCOCC2)cc1O,-13.6%,4.5,0.8%,-1.9%,2.2%,15.7
Cc1ccccc1NC(=O)/C(C#N)=C/c1ccccc1C(F)(F)F,-4.5%,-0.8,8.1%,27.8%,-9.7%,-71.8*
CN(CC1CCCN(CCc2cccc(C(F)(F)F)c2)C1)C(=O)c1cc2ccccc2o1 (centres undefined),-4.0%,4.8,-15.3%,18.3%,4.3%,-59.8*
CCOC(=O)c1cc(-c2ccccc2)n(CC(=O)N(C)c2ccc(OC)cc2)c1C,1.1%,nt,nt,nt,-4.4%,nt
CCN(CC)CC(=O)N1c2ccccc2Sc2ccccc21,?,-1.2,-10.3%,-0.6%,-0.1%,-5.9
c1ccc(N=Nc2ccc3cccccc2-3)cc1,?,?,1.5%,?,?,-93.1*
O=C(COC(=O)/C=C/C(=O)OCC(=O)Nc1ccccc1F)Nc1ccccc1F,-10.7%,18.2,-4.1%,?,-22.8%,-82.1*
CCOC(=O)N1C(C)CN(/[N+]([O-])=N/Oc2ccc([N+](=O)[O-])cc2[N+](=O)[O-])CC1C (centres undefined),nt,?,nt,nt,1.0%,nt
CCCCCCCCNS(=O)(=O)CCNCc1ccccc1,1.3%,4.4,3.0%,-2.2%,-0.4%,?
